# In the library only some 1.2% were active in any assay of this set; here they are far more common.
# TNFa cytotox: HUVEC cytotoxicity counter-screen, TNF alpha stimulated | HUVEC TNFalpha-stimulated, Hoechst cell count, imaging | cell count reduction, % at 2 µM | 93,000 compounds, 0.17% hits | AID 848;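 active means cell count reduction exceeding the screen mean by over 5 SD, scaled to untreated wells per plate, cut at about 78% in these data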;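 further: cells counted after 24 h of TNF alpha exposure following the 1 h pretreatment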
# HUVEC tox IL1B: HUVEC cytotoxicity counter-screen, IL-1B stimulated | HUVEC cell count loss, Hoechst imaging | 94,000 compounds, 0.41% hits | cell count reduction, % at 2 µM;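 active means cell count reduction more than 3 SD above the screen-wide mean, cut at about 70% in these data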
# Phagocytosis inh: inhibitors of macrophage phagocytosis. J774A.1 macrophage IgG-bead phagocytosis, imaging. inhibition, % at 5 µM. 110,000 compounds, 0.07% hits;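 active means inhibition above the mean of the plate negative controls plus 5 SD, cut at about 13% in these data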;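 further: phagocytic index as fraction of beads internalized from green versus red external bead signal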
# VCAM1 TNFa inh: reduces TNF alpha induced VCAM1 expression in HUVEC; HUVEC TNFa-induced VCAM-1 immunofluorescence, high-content imaging; inhibition, % at 2 µM; 95,000 compounds, 0.48% hits;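 active means inhibition above the batch mean plus 3 SD, with images confirmed as a hit by eye, cut at about 37% in these data; inconclusive means inhibition above that limit but hit not confirmed in images; inactive means inhibition not above that limit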
# IL1B NFkB inh: blocks IL-1B driven NFkB nuclear translocation in HUVEC cells; AID 796; inhibition, % at 2 µM; HUVEC IL-1B NFkB p65 nuclear translocation imaging; 94,000 compounds, 0.43% hits;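 active means inhibition above about 30% together with a positive call from visual inspection of the well image, limit read from the data; inconclusive means inhibition above a set limit but visual check negative; inactive means inhibition not above a set limit, visual check negative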;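 further: nuclear over cytoplasmic p65 intensity ratio measured by imaging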
# NFkB transloc pot: enhances IL-1B driven NFkB nuclear translocation. activation, % at 2 µM. AID 819. HUVEC IL-1B NFkB p65 nuclear translocation imaging. 94,000 compounds, 0.3% hits;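 active means activation above 40%, about the mean plus 3 SD, also judged a hit on visual image review; inconclusive means activation above 40% but not a hit on visual review; inactive means activation not above 40% and no visual hit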;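 further: percent activation is computed from the nuclear over cytoplasmic p65 intensity ratio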
# A number is an active result; n = inactive; u = inconclusive; x = not tested or not shown; [ ] = another dose, or the depositor's remark.
SMILES,TNFa cytotox,HUVEC tox IL1B,Phagocytosis inh,VCAM1 TNFa inh,IL1B NFkB inh,NFkB transloc pot
CCc1ncc(C(O)c2cccc(OC)c2OC)n1C (stereo not drawn),n,90,n,n,99,n
C/C(=N\NC(=O)CC(C)C)c1ccc(N2CCCCC2)cc1,x,x,n,x,x,x
CCCCNc1nnc(SCC(=O)c2c[nH]c3ccccc23)s1,x,x,n,x,x,x
Cc1ccccc1Cn1nc(C)c(NC(=O)c2cc(-c3cccs3)on2)c1C,80,n,n,91,n,n
CCC(=O)Nc1ccc(N2CCN(S(C)(=O)=O)CC2)cc1,x,x,n,x,x,x
CCN1CCN(Cc2c(C)[nH]c3ccc(C(=O)OC)cc3c2=O)CC1,n,n,n,96,n,n
CC1CCC(NC(=O)C2c3ccccc3C(=O)N2Cc2cccs2)CC1 (stereo not drawn),x,x,n,x,x,x
Cc1ccccc1OCCCC(=O)NCc1ccco1,n,n,x,n,n,n
COc1ccc(C(=O)c2ccc(N(C)C)cc2)c2ccccc12,n,n,x,60,n,n
FC(F)(F)c1cc(-c2ccc3c(c2)OCO3)nc(NCc2ccco2)n1,78,n,n,78,n,n
CC(NC(=O)Nc1ccc(O)cc1)(C(F)(F)F)C(F)(F)F,n,n,x,n,n,n
Cc1ccccc1-c1cc(-c2ccccc2O)on1,n,n,x,47,n,n
Clc1ccc(-n2cnnn2)cc1,n,n,n,n,n,n
COc1ccc(-c2cc(C(F)(F)F)nc(NCc3ccco3)n2)cc1OC,n,n,x,n,n,n
S=C(NCc1ccc(Cl)cc1Cl)NC1CCCCC1,x,x,n,x,x,x
CC(c1ccccc1)n1cc(C(=O)NCCN2CCOCC2)nn1 (stereo not drawn),n,n,x,n,n,52.7
Cc1ccc(-n2c(O)c(C=NC3CCS(=O)(=O)C3)c3ccccc3c2=O)cc1C (stereo not drawn),n,n,n,n,n,43
Cc1cc(C)nc(NN=C(c2ccccc2)c2ccccc2)n1,x,x,n,x,x,x
COc1ccc2c(c1)c1ncn(CCN3CCNCC3)c(=O)c1n2C,n,92.4,x,n,n,n
O=C(COc1cccc(Cl)c1)Nc1ccc2c(c1)CCC2,x,x,n,x,x,x
O/N=C1/CCCSc2ccccc21,n,n,n,n,n,48
COC(=O)c1ccccc1NC(=O)Cn1c(-c2nonc2N)nc2ccccc21,n,n,n,79,n,n
Cc1cc(C)c2c(=O)[nH]n(C(C)C)c2n1,x,x,n,x,x,x
Cc1nc2c(n1O)CCC/C2=N\O,n,n,n,n,n,49
Cc1occc1C(=O)NC1CCCc2ccccc21 (stereo not drawn),n,80,n,n,n,n
SMILES,TNFa cytotox,HUVEC tox IL1B,Phagocytosis inh,VCAM1 TNFa inh,IL1B NFkB inh,NFkB transloc pot
COc1ccc(NC(=O)c2nc3ccccc3s2)cc1,x,x,n,x,x,x
O=C(CC(=O)c1cc(Cl)ccc1O)c1ccccc1,n,89.1,n,n,n,n
Cc1cccnc1N(C(=O)Nc1ccccc1)C1=NCC(C)(C)S1,n,n,n,42.1,n,n
CC1CN(C(=O)c2scc3c2OCCO3)CC(C)O1 (stereo not drawn),n,93.2,x,n,80.3,n
CCOC(=O)C1C(=O)NC(N2CCCCC2)=NC1c1ccco1 (stereo not drawn),n,n,n,97.0,n,n
O=C(c1ccc(Cl)cc1)[C@@H]1[C@@H]2C(=O)N(c3cccc4ccccc34)C(=O)[C@@H]2C2c3ccccc3C=NN21 (stereo partly drawn),x,x,n,x,x,x
O=C(COc1nc2ccccc2nc1N1CCOCC1)Nc1cccc(S(=O)(=O)N2CCCCC2)c1,x,x,n,x,x,x
CCOc1ccccc1C(=O)N1CCN(c2cccc(Cl)c2)CC1,n,n,n,84,n,n
COc1ccc(S(=O)(=O)N2CCCC(C(=O)NC3CCCCC3)C2)cc1 (stereo not drawn),x,n,n,x,n,n
COc1ccc(OC)c(-n2c(-c3ccc(C)cc3)n[nH]c2=S)c1,n,88,x,n,n,n
CSc1nc(N(C)NC(=O)c2ccccc2)c2ccccc2n1,n,n,n,n,n,n
CN(C)c1ccc(C(=O)c2ccc(O)cc2O)cc1,n,n,x,n,n,n
COc1cc2nc(-c3ccc(Br)o3)oc(=O)c2cc1OC,n,n,95,n,n,n
O=C(/C=C/c1ccccc1F)c1cccc([N+](=O)[O-])c1,x,x,n,x,x,x
CC(C)(C)NC(=O)CSc1nsc(SCC(=O)NC(C)(C)C)c1C#N,n,n,n,71.6,n,n
COc1ccc(CC/C(C)=N\NC(N)=O)cc1,x,x,n,x,x,x
Cc1ccc(S(=O)(=O)Nc2cc(C(=O)NCCN3CCCC3)ccc2N2CCCCC2)cc1,87.6,n,x,73.9,n,n
CC1CCN(C(=O)c2scc3c2OCCO3)CC1,n,n,n,n,n,n
Cc1cc([N+](=O)[O-])nn1CCCC(=O)N1CCN(c2ccccc2)CC1,x,x,n,x,x,x
Nc1n[nH]c(N)c1N=Nc1ccc(Cl)cc1Cl,x,x,n,x,x,x
COc1ccc(CC(=O)OCc2cc3ccc(C)cc3[nH]c2=O)cc1,n,n,n,92.8,n,n
COC(=O)c1cccc(S(=O)(=O)N(Cc2ccco2)Cc2cc3ccc(OC)cc3[nH]c2=O)c1,n,n,n,87,n,n
COCCn1c(C(C)C)nc2oc3ccccc3c(=O)c2c1=O,n,n,n,n,n,n
O=C(NC1CCCc2ccccc21)c1ccccc1 (stereo not drawn),x,x,n,x,x,x
Cc1ccc(-c2ccc(SCC(=O)N3CCN(c4ccccc4)CC3)nn2)cc1,x,x,n,x,x,x
SMILES,TNFa cytotox,HUVEC tox IL1B,Phagocytosis inh,VCAM1 TNFa inh,IL1B NFkB inh,NFkB transloc pot
CC(=O)Nc1nnc(SCc2ccc(F)cc2)s1,n,79.8,x,n,n,n
O=C(O)c1cc2nc3c(c(C(F)(F)F)n2n1)CCc1ccccc1-3,n,n,n,85,n,n
CC1CC(C)(C)NC(=S)N1CCCC(=O)N1CCN(c2ccccc2F)CC1 (stereo not drawn),x,x,n,x,x,x
Cc1cccc(N(Cc2cc3ccccc3[nH]c2=O)S(=O)(=O)c2ccccc2)c1,x,x,n,x,x,x
O=C(NC(=S)Nc1cc(C(F)(F)F)ccc1Cl)c1ccccc1,n,n,x,n,79,n
CCC(=O)Nc1ccccc1Sc1ncnc2scc(-c3ccccc3)c12,x,x,n,x,x,x
CCOC(=O)C(Sc1ncnc2c1sc1nc(N3CCOCC3)c3c(c12)CCCC3)c1ccccc1 (stereo not drawn),n,n,x,n,n,n
COc1ccc(OC(C)C(=O)NCc2cccnc2)cc1 (stereo not drawn),n,93,n,n,n,n
O=C(OC(C(=O)Nc1cccc(C(F)(F)F)c1)c1ccccc1)C1CCCCC1 (stereo not drawn),x,x,n,x,x,x
COc1ccc(NC(=O)CSc2nc(O)cc(=O)n2-c2ccccc2OC)cc1,n,n,n,n,n,n
COc1ccc(C2CC(c3cccs3)=Nc3ccccc3S2)cc1 (stereo not drawn),n,n,x,n,n,43
COc1ccc(-c2nc3c(n2O)CCC/C3=N\O)cc1,n,n,n,n,n,n

# Compound activity from PubChem.
